# The supplement of paper PMC10849652
# The full data set covers some 7,900 targets. This sample favours those with a hit. About 0.6% of all pairs of compound and target were hits. Unmarked numbers belong to inactive results.
# Key:
# Test in all cases: log2 fold change, soluble protein after heating vs DMSO (PISA); higher = thermal stabilisation; K562 cells, 10 uM, 30 min; active = over 0.2 and 3.5 SD of the protein, either way, in both replicates (recomputed)
# [1] = compound: C#Cc1cccc(Nc2ncnc3cc(OCCOC)c(OCCOC)cc23)c1 [erlotinib]
# Summary of the method: (§1)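 Thermal stability values are relative to control samples and come from duplicates. They are expressed as log2 fold changes. For measurement, K562 cells (2×10^6 cells/mL) received 10 μM compound for 30 min, and aliquots were heated for 3 min over 48°C-58°C, pooled, and extracted at 4°C in PBS with 0.5% NP-40. Soluble protein, the supernatant after 21,000xg for 90 min, was quantified by TMTpro 16plex LC-MS/MS with equalised channel sums.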
# [2] = compound: C/C(=N\NC(=O)C1=CC(=CC=C1)S(=O)(=O)N2CCOCC2)/C3=C(C=CC(=C3)Cl)O
# Summary of the method: as §1
# [3] = compound: C1=CC(=C(C=C1Cl)C2=NC3=NC=CN=C3C(=N2)NC4=CC=NC=C4)F
# Summary of the method: as §1
# [4] = compound: C1=CC(=CC=C1C2=NC3=C(N2)C=C(C=C3)C(=O)N)OC4=CC=C(C=C4)Cl
# Summary of the method: as §1
# [5] = compound: C1=CC2=C(C=CC(=C2)/C=C\3/C(=O)NC(=NCC4=CC=CS4)S3)N=C1
# Summary of the method: as §1
# [6] = compound: C1=CC2=NC=CN=C2C=C1/C=C/3\C(=O)NC(=O)S3
# Summary of the method: as §1
# [7] = compound: C1=CC=C(C=C1)C2=NC(=C(N2)C3=CC=NC=C3)C4=CC(=C(C=C4)Cl)O
# Summary of the method: as §1
# [8] = compound: C1=CC=C2C(=C1)C3=NNC4=CC=CC(=C43)C2=O
# Summary of the method: as §1
# [9] = compound: C1CCN(C1)C(=O)NC2=CC=CC(=C2)NC3=NC=C(C(=N3)NCCC4=CN=CN4)Br
# Summary of the method: as §1
# [10] = compound: C1CN(CCC1(CC2=CC=C(C=C2)Cl)N)C3=NC=NC4=C3C=CN4
# Summary of the method: as §1
# Chain of UniProt P42330 (P42330 whole entry, looked up): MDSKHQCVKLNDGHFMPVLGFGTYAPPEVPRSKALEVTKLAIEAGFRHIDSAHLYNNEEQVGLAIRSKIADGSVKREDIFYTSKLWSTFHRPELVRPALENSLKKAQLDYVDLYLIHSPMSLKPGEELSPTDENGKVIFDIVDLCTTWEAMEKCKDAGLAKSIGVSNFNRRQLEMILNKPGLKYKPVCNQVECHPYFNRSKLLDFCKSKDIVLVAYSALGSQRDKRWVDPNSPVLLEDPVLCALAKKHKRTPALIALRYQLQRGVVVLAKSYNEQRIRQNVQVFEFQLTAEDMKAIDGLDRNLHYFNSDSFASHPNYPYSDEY
# Chain of UniProt P78363 (P78363 whole entry, looked up): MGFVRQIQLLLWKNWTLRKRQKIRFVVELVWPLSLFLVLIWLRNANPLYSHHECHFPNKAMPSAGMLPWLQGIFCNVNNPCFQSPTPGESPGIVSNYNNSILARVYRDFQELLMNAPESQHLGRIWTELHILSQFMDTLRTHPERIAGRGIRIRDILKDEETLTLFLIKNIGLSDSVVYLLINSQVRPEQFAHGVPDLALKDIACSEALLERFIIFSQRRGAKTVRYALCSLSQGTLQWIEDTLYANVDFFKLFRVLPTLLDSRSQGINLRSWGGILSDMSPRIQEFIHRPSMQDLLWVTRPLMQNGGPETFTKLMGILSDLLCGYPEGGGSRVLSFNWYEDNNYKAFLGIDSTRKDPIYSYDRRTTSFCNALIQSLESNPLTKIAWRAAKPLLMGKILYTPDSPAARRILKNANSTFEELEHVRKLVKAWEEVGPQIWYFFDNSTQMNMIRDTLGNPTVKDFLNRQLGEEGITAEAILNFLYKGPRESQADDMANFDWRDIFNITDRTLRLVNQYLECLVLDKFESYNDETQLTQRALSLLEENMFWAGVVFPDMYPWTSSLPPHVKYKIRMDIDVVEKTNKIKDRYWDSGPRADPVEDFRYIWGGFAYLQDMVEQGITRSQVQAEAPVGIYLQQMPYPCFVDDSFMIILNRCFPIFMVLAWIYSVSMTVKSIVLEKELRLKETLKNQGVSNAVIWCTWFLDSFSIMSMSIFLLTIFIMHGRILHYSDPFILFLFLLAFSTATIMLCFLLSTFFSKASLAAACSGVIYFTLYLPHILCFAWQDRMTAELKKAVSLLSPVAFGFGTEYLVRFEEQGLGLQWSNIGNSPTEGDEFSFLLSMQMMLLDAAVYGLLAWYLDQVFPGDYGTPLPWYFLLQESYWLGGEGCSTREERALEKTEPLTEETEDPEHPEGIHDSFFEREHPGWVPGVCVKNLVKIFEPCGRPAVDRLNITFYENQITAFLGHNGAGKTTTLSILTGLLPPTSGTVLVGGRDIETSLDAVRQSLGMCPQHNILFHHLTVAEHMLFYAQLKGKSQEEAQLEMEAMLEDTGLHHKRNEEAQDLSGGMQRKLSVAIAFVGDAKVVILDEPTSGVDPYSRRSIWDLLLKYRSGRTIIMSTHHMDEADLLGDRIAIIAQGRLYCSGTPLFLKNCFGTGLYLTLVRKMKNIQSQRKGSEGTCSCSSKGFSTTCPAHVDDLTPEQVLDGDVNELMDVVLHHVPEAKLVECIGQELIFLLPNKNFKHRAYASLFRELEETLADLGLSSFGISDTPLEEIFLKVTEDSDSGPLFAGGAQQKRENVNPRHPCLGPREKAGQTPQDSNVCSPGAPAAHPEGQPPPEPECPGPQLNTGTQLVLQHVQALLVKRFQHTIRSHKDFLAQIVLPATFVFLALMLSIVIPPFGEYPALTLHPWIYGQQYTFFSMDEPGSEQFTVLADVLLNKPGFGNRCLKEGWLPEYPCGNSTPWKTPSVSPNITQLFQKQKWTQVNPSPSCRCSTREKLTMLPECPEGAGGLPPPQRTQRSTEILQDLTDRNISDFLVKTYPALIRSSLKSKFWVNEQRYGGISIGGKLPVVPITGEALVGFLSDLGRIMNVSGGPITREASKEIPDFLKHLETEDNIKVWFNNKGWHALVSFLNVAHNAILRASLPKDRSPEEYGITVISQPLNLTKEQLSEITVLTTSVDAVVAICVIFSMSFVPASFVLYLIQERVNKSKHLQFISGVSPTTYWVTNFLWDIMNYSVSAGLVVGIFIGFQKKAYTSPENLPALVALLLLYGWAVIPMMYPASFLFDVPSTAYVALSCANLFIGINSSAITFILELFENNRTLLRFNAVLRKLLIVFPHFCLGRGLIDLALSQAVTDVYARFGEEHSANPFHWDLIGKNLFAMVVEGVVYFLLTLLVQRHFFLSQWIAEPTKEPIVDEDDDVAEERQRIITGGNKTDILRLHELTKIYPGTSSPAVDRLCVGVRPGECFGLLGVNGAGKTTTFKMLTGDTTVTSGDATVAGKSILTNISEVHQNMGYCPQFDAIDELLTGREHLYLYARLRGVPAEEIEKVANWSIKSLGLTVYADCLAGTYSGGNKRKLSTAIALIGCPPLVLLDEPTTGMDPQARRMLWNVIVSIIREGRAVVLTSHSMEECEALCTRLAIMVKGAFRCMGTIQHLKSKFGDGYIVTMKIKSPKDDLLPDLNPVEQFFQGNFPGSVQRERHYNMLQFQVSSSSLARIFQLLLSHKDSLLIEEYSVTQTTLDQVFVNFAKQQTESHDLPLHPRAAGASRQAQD
# Chain of UniProt Q9HC16 (Q9HC16 whole entry, looked up): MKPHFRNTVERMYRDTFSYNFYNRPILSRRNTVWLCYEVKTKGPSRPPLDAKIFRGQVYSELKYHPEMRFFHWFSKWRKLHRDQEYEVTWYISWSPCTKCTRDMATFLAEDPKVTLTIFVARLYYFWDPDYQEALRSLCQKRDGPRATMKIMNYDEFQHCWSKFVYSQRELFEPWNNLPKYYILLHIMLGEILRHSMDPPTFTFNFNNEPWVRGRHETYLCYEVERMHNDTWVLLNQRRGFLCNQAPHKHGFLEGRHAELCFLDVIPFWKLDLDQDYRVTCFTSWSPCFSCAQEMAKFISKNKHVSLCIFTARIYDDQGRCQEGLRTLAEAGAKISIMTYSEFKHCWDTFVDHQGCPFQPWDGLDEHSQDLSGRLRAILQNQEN
# Chain of UniProt P55196 (P55196 whole entry, looked up): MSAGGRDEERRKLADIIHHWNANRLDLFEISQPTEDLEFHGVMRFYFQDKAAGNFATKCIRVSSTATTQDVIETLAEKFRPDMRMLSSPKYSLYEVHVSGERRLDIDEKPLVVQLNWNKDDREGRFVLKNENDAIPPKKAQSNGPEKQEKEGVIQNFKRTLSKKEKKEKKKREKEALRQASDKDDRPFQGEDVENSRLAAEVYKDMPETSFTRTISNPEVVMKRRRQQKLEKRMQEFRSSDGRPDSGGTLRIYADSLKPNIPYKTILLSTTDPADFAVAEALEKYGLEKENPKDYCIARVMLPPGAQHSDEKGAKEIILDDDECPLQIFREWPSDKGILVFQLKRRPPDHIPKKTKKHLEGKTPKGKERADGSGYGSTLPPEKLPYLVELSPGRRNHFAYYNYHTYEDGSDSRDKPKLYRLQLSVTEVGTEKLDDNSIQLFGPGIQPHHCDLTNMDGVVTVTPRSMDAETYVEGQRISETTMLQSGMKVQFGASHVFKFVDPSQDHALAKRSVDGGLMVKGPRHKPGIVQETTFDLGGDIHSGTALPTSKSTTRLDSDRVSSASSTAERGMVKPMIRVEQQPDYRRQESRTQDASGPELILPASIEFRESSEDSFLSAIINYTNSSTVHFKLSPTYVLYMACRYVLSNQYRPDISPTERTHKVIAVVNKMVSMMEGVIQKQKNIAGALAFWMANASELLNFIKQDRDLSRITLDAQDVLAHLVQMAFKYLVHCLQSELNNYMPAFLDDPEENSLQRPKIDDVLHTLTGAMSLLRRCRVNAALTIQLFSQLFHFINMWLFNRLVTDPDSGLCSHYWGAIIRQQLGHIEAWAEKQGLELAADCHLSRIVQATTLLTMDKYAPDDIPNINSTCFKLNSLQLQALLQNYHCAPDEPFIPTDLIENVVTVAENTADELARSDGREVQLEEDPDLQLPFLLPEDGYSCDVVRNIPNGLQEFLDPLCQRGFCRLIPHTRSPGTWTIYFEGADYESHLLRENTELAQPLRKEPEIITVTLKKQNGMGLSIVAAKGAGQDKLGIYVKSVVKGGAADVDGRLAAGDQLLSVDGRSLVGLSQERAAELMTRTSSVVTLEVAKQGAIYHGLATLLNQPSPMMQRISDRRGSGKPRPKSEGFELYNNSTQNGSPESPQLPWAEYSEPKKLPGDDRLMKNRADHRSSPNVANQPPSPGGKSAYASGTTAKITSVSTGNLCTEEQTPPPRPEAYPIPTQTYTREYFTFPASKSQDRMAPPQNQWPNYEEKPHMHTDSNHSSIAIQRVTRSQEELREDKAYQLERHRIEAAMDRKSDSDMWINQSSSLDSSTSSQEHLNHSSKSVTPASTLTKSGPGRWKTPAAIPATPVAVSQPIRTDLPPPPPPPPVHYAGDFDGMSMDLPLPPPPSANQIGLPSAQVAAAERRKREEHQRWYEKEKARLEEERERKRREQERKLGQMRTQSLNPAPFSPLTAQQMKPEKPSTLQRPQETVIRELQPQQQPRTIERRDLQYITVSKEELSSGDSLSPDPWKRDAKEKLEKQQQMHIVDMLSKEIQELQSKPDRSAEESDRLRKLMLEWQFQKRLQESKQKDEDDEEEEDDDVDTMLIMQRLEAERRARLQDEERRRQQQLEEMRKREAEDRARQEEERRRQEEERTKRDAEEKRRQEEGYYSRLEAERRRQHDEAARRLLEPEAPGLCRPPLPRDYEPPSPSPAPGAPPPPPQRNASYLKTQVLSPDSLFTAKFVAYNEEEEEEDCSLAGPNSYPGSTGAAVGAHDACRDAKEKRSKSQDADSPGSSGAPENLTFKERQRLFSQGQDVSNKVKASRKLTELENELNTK
# Chain of UniProt Q9NXW9 (Q9NXW9 whole entry, looked up): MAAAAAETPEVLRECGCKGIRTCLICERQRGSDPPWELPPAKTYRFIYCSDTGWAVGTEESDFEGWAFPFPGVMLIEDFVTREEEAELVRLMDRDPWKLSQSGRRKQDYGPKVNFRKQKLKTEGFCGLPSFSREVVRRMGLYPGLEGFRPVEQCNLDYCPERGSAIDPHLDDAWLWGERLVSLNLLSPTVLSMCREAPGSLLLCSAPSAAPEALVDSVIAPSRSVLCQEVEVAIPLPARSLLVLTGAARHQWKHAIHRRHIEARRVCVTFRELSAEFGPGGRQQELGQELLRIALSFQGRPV
Target,log2 fold change [1],log2 fold change [2],log2 fold change [3],log2 fold change [4],log2 fold change [5],log2 fold change [6],log2 fold change [7],log2 fold change [8],log2 fold change [9],log2 fold change [10]
APLP2 (UniProt Q06481),0.003,0.009,-0.023,-0.034,0.023,0.004,0.044,-0.03,-0.047,-0.002
AIFM2 (UniProt Q9BRQ8),-0.038,0.045,-0.001,0.064,-0.025,-0.032,0.041,0.172,-0.045,0.064
ATP12A isoform 2 (UniProt P54707),0.01,-0.002,0.025,0.014,0.007,0.026,0.025,-0.049,-0.051,0.05
ATP6V1C1 (UniProt P21283),-0.103,0.02,-0.135,-0.021,-0.011,0.046,-0.244,0.045,-0.067,-0.227
BZW2 (UniProt Q9Y6E2),-0.018,0.106,0.054,-0.016,0.033,0.026,0.022,0.013,0.037,-0.021
BCAP29 isoform 2 (UniProt Q9UHQ4),-0.02,0.002,0.077,0.062,-0.026,0.086,-0.034,0.038,0.062,-0.022
BRD8 (UniProt Q9H0E9),-0.057,-0.036,-0.067,0.068,-0.005,0.037,-0.074,-0.064,0.016,-0.058
APOBEC3G (UniProt Q9HC16),-0.087,0.027,-0.124,0.047,-0.005,0.056,-0.056,0.109,0.181,-0.362
ATG9A (UniProt Q7Z3C6),0.044,0.03,0.057,-0.003,0.047,0.021,0.045,-0.005,-0.026,-0.023
ADPRHL2 (UniProt Q9NX46),0.03,0.024,0.122,0.048,0.043,0.006,0.019,0.049,0.003,-0.165
ABCA4 (UniProt P78363),0.191,-0.367,0.107,-0.151,0.062,-0.073,0.042,0.044,0.033,0.145
ARL3 (UniProt P36405),-0.009,0.007,0.033,-0.037,0.046,0.007,0.019,-0.015,-0.026,0.041
AKR1C3 (UniProt P42330),0.063,0.067,0.117,-0.095,0.02,0.067,0.796 (active),-0.022,0.031,0.044
ALG3 (UniProt Q92685),0.024,0.127,0.07,-0.081,0.03,-0.002,0.022,-0.011,-0.133,0.103
AFDN isoform 1 (UniProt P55196),-0.008,0.072,0.002,-0.003,-0.136,-0.018,-0.082,-0.005,,
ATAD3B (UniProt Q5T9A4),-0.027,-0.018,-0.128,-0.006,-0.005,-0.002,-0.06,0.066,0.01,-0.091
BRK1 isoform 2 (UniProt Q8WUW1),-0.115,0.003,0.279,0.04,0.027,0.072,0.051,-0.02,-0.08,-0.037
AFG1L (UniProt Q8WV93),0.053,0,0.076,-0.083,0.065,0.041,-0.204,-0.042,0.058,-0.004
ABHD17A isoform 2 (UniProt Q96GS6),0,-0.011,-0.028,0.223,0.035,0.042,0.017,0.008,-0.068,0.11
BCLAF1 (UniProt Q9NYF8),0.036,0.075,-0.046,0.082,-0.304,-0.018,0.143,-0.063,-0.089,-0.15
AIF1 (UniProt P55008),0.155,-0.02,0.09,0.08,-0.051,0.093,0.058,-0.126,,
ATP2A3 isoform 2 (UniProt Q93084),-0.002,-0.002,0.053,-0.002,-0.014,0.014,-0.003,-0.04,-0.025,0.059
ACTBL2 (UniProt Q562R1),-0.247,-0.805,0.093,0.025,-0.419,-0.215,0.047,0.147,,
BAIAP2 (UniProt Q9UQB8),0.033,0.089,0.012,-0.008,0.018,0.017,0.014,-0.063,-0.101,-0.016
ATP5IF1 (UniProt Q9UII2),0.001,-0.122,0.032,-0.005,-0.104,0.007,-0.051,0.153,0.053,0.032
BAD (UniProt Q92934),0.049,0.079,0.022,0.124,0.083,0.023,0.01,0.025,,
ARFGAP2 (UniProt Q8N6H7),0.017,0.034,0.019,-0.016,0.06,0,-0.01,-0.007,-0.053,-0.009
ALKBH4 (UniProt Q9NXW9),0.067,0.084,0.018,0.078,0.106,-0.129,0.032,-0.006,-0.074,0.091
